Experimental data taken from PubChem BioAssay AID588343 (Broad Institute, 2011).
Screen size: about 1,200 compounds; about 650 (54%) were called active. About 5% were inconclusive and are not listed.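 Rule for the calls: active = signal-lowering curve whose fitted half-maximal concentration is at or below ten times the top valid dose tested; inconclusive = flat curve with 30 to 70% inhibition, or poor fit; inactive = signal increase, flat within 30%, or potency beyond limit.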 So high a share suggests a set chosen from earlier hits. These entries were drawn from the full list. Entries with a potency or affinity are not part of this list.

Test: inhibitors of LMP1-driven NF-kB reporter, dose response, cell-based, HEK293, luciferase, cherry-pick (AID 588343);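 note: 0% = median of neutral control wells and -100% = MG132 positive control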
Conditions: HEK293 LMP1 TES2 NF-kB luciferase reporter, 16 h; series mostly up to 35 µM; activity change, negative = inhibition: at the top concentration

Compound | activity change, negative = inhibition
Cc1cc(N)nc(=O)n1C1CC(O)C(CO)O1 (stereo unspecified) | 3.79% (inactive)
O=C1CN(C(=O)c2ccc(F)c(S(=O)(=O)N3CCOCC3)c2)c2ccccc2N1 | 2.87% (inactive)
COc1ccc(C(=O)OCC(=O)c2c[nH]c3ccccc23)cc1OC | 19.4% (inactive)
O=C(O)c1cc(=O)c2c(OCC(O)COc3cccc4oc(C(=O)O)cc(=O)c34)cccc2o1 | -2.82% (inactive)
Cc1ccc(NS(=O)(=O)c2ccc(NC(=O)C(C)Sc3ccc(Cl)cc3)cc2)c(C)c1 (stereo unspecified) | -1.07% (inactive)
COc1ccc(CNC(=O)COC(=O)[C@@H]2CCCN2C(=O)c2cccs2)cc1 | 12.8% (inactive)
O=[N+]([O-])c1ccc(Cl)c(S(=O)(=O)NCC2CCCO2)c1 (stereo unspecified) | -1.9% (inactive)
CSc1ccc2c(c1)C(N1CCN(C)CC1)Cc1ccccc1S2 (stereo unspecified) | 26.9% (inactive)
O=C(c1ccc(C#CC2(O)CCCCC2)cc1)N1CCN(C(c2ccccc2)c2ccccc2)CC1 | 12.4% (inactive)
COCCNC(=O)NC12CC3(C)CC(C)(CC(C)(C3)C1)C2 | -9.45% (inactive)
COc1cc(CC(=O)N(c2ccccc2)c2nc(C)cs2)cc(OC)c1OC | -10.2% (inactive)
Clc1ccc(-c2ccnc(Oc3ccc4ccccc4c3)n2)cc1 | -0.802% (inactive)
Cc1ccc(-c2cc(N)n3nc(-c4ccc(C)cc4)cc3n2)cc1 | -2.58% (inactive)
COC(=O)c1ccccc1NC(=O)CC(=O)Nc1ccccc1C(=O)OC | -4.89% (inactive)
Cc1nc(SCC(=O)c2cccc([N+](=O)[O-])c2)n[nH]1 | -9.98% (inactive)
C[C@H](CO)N1C[C@H](C)[C@@H](CN(C)C(=O)NC2CCCCC2)Oc2c(NS(=O)(=O)c3cn(C)cn3)cccc2C1=O | -12.5% (inactive)
NC1=NC(=O)NC1(c1ccccc1)c1ccccc1 | -6.22% (inactive)
COc1cc2nc(N3CCN(C(=O)C4CCCO4)CC3)nc(N)c2cc1OC (stereo unspecified) | -3.99% (inactive)
C[C@H](NC(=O)N1CCn2c1nc1ccccc12)C(=O)NCC1CCCO1 (stereo partly specified) | -8.38% (inactive)
CCOC(=O)OC(C)OC(=O)[C@@H]1N2C(=O)[C@@H](NC(=O)[C@H](N)c3ccccc3)[C@H]2SC1(C)C (stereo partly specified) | 33.8% (inactive)
CSc1oc(-c2ccc(F)cc2)nc1S(=O)(=O)c1ccc(F)cc1 | -11.4% (inactive)
CC(NC(=O)CCOc1ccccc1)c1ccccc1 (stereo unspecified) | 18.7% (inactive)

Compound | activity change, negative = inhibition
O=C(O)c1cn2c3c(ccc(Cl)c3c1=O)OCC2 | 48.2% (inactive)
Oc1cccc(/C=N/NC(=S)NCCN2CCOCC2)c1O | 9.95% (inactive)
CN(C)CCC(c1ccccc1)c1ccccn1 (stereo unspecified) | -3.57% (inactive)
COC(=O)CN(c1ccccc1F)S(=O)(=O)c1ccc(C)cc1 | 1.91% (inactive)
CC(=O)O[C@H]1CC[C@@]2(C)C(=CC[C@H]3[C@@H]4CC[C@H](C(C)=O)[C@@]4(C)CC[C@@H]32)C1 | 33% (inactive)
CN(C)/C=C/C(=O)c1ccc2noc(-c3ccccc3)c2c1 | -14.1% (inactive)
CCON1C(=O)C2(CCCCC2)C(=O)C12C=CCCC2 (stereo unspecified) | 14.9% (inactive)
CCN(CC)c1ccc(NC(=O)c2cccc(F)c2)c(C)c1 | -2.49% (inactive)
CCOC(=O)CCSc1nc(N2CCOCC2)c2c(c1C#N)CC(C)(C)OC2 | 39.6% (inactive)
CSc1nc(C)nc2c1c(=O)n(C)c(=O)n2C | 3% (inactive)
COCCn1c(SCc2ccc(C(=O)OC)o2)nnc1-c1c[nH]c2ccccc12 | -5.45% (inactive)
CCOc1ccc(NC(=O)CCc2nnc3ccc(N4CCC5(CC4)OCCO5)nn23)cc1 | -2.59% (inactive)
COc1ccc(C2CC(C(F)(F)F)n3ncc(C(=O)NCc4cccnc4)c3N2)cc1OC (stereo unspecified) | -9.55% (inactive)
CCCCCC(=O)NC(=S)Nc1ccc(Br)cc1C | -9.81% (inactive)
CC(CNC1CCCCC1)OC(=O)c1ccccc1 (stereo unspecified) | 33.2% (inactive)
CCC(=O)NC(=S)Nc1ccccc1C(F)(F)F | 0.113% (inactive)
CCN(C(=O)c1cccc(NC(=O)c2ccccc2)c1)C1CCCCC1 | 8.9% (inactive)
COc1ccc(C(=O)N(CN2CCCC2=O)c2cc(C)on2)cc1OC | 5.34% (inactive)
O=C1OCC2=C1C(c1ccc3c(c1)OCO3)c1cc3c(cc1O2)OCO3 (stereo unspecified) | -9.53% (inactive)
CNC1(C)[C@H]2CC[C@H](C2)C1(C)C (stereo partly specified) | 1.19% (inactive)
Cc1ccc(NC(=O)/C=N/OCC(=O)NCc2ccccc2Cl)cc1 | 19.4% (inactive)
COCC(=O)N(C)c1nnc(-c2ccccn2)s1 | 13.8% (inactive)

Compound | activity change, negative = inhibition
Cc1cc(C)cc(C(=O)NCCC(=O)NCc2cc(=O)n(C)c(=O)n2C)c1 | -6.55% (inactive)
CCOCCCNC(=O)CN1C(=O)/C(=C\c2ccc(C)cc2)Sc2ccccc21 | 2.45% (inactive)
Cc1ccc(S(=O)(=O)N2CCC[C@H]2C(=O)Nc2ccccc2C)cc1 | -11.7% (inactive)
CCN(C(=O)c1cc(OC)c(OC)c(OC)c1)C1CCCCC1 | -5.54% (inactive)
C[C@]12CC[C@@H]3c4ccc(OS(=O)(=O)O)cc4CC[C@H]3[C@@H]1CCC2=O | 4.2% (inactive)
O=c1c([N+](=O)[O-])cn(Cc2ccccc2)c(=O)n1Cc1ccccc1 | 20.6% (inactive)
C[C@@]12C(=O)N(Cc3ccccc3)CC(=O)N1[C@H](/C=C/c1ccccc1)[C@@H]1C(=O)N(c3ccccc3)C(=O)[C@@H]12 | 14.8% (inactive)
O=c1cc(-c2ccccc2)[nH]c2ccc(F)cc12 | 3.13% (inactive)
O=C(C1CC1)N1N=C(c2ccc(Br)cc2)CC1(O)C(F)(F)F (stereo unspecified) | -10.1% (inactive)
COc1cc(OC)cc(-c2c(C#Cc3ccsc3)c3cc(-c4cc(OC)c(OC)c(OC)c4)ccc3n2C)c1 | 9.2% (inactive)
Cc1cccn2c(=O)c(C=NCCO)c(NCc3ccco3)nc12 | -3.39% (inactive)
CCCc1nc(SCC(=O)NCc2ccco2)c2c(=O)n(C)c(=O)n(C)c2n1 | 19.7% (inactive)
Cc1cccc(Nc2nc(Cl)ncc2F)c1C | -11.5% (inactive)
COc1ccccc1C=NN=Cc1ccccc1O | 27.4% (inactive)
COC(CNC(=O)c1ccc(N2CCC3(CC2)OCCO3)c([N+](=O)[O-])c1)OC | -6.61% (inactive)
CC(=O)Nc1ccc(NC(=O)C(c2ccccc2)c2ccccc2)cc1 | 1.86% (inactive)
CCOC(=O)[C@H]1[C@H]2COc3ccc(OC)cc3[C@@H]2N2C(=O)CN(C)C(=O)[C@@]12C | -6.5% (inactive)
COc1ccc(C2=NN(C(=O)CSC3=NN4CCCC(=O)N=C4S3)C(c3cccc(OC)c3OC)C2)cc1 (stereo unspecified) | 5.71% (inactive)
CCOC(=O)Nc1ccc2c(c1)N(C(=O)CN(C)C)c1ccccc1CC2 | -14.1% (inactive)
Cn1c(=O)c2c(ncn2CC(=O)Nc2cc(S(=O)(=O)N3CCCCC3)ccc2O)n(C)c1=O | 12% (inactive)
CCCN1C(=O)C2(SC(NC(C)=O)=NN2C(C)=O)c2cc(C)cc(C)c21 (stereo unspecified) | -12.8% (inactive)
CCC(C)[C@H](NC(=O)NCc1cccnc1)C(=O)OC (stereo partly specified) | 9.79% (inactive)
